The source of these data is PubChem BioAssay (EPA / NIEHS).

What all share (details): mRNA level, 48 h; actives raise or lower the signal
Read-out in assay [1]: Cytochrome P450 4A22 (Homo sapiens) (UniProt Q5TCH4)
The experiment in a line: LTEA_HepaRG_CYP4A22: Life Technologies and Expression Analysis (LTEA) Assay for Cytochrome P450 4A22 (CYP4A22) using HepaRG (AID 2283495). Put shortly: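 HepaRG, 48 h post-plating -> serum-free induction medium; dosed 48 h, duplicate, 8 conc. (100 uM top, half-log), 0.5% DMSO. Readout: CYP4A22 mRNA by qRT-PCR, ACTB/GAPDH/POLR2A normalization; gain/loss fit relative to DMSO.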

Read-out in assay [2]: Cytochrome P450 7A1 (Homo sapiens) (UniProt P22680)
The assay is described as follows: LTEA_HepaRG_CYP7A1: Life Technologies and Expression Analysis (LTEA) Assay for Cytochrome P450 7A1 (CYP7A1) using HepaRG (AID 2283496). In a few lines: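 Using 0.5% DMSO as vehicle and baseline, chemicals were tested in duplicate over an 8-point range from 100 uM on HepaRG cells for 48 h; qRT-PCR signals were normalised to ACTB, GAPDH and POLR2A.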

Read-out in assay [3]: Glutathione S-Transferase (GSTA2), GSTA2 (gene 2939)
The assay is described as follows: LTEA_HepaRG_GSTA2: Life Technologies and Expression Analysis (LTEA) Assay for Glutathione S-Transferase (GSTA2) using HepaRG (AID 2283497). In a few lines:
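qRT-PCR readout of GSTA2 transcript, normalized to three housekeeping genes, fitted bidirectionally against 0.5% DMSO baseline. Differentiated HepaRG cells received compound for 48 h at 8 concentrations (top 100 uM, half-log steps).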

Read-out in assay [4]: growth arrest and DNA damage 45 (GADD45G), GADD45G (gene 10912)
The assay is described as follows: LTEA_HepaRG_GADD45G: Life Technologies and Expression Analysis (LTEA) Assay for growth arrest and DNA damage 45 (GADD45G) using HepaRG (AID 2283499). In a few lines:
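HepaRG, 48 h exposure, top 100 uM, half-log 8-point series, 0.5% DMSO vehicle, duplicates. Readout: GADD45G transcript by qRT-PCR (Fluidigm array), housekeeping-normalised (ACTB/GAPDH/POLR2A). Bidirectional curve fit vs DMSO baseline.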

Read-out in assay [5]: Glutamate-cysteine ligase regulatory (GCLM), GCLM (gene 2730)
The assay is described as follows: LTEA_HepaRG_GCLM: Life Technologies and Expression Analysis (LTEA) Assay for Glutamate-cysteine ligase regulatory (GCLM) using HepaRG (AID 2283500). Put shortly:
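HepaRG, 48 h dosing, 100 uM top, half-log x8, 0.5% DMSO vehicle. Readout: GCLM mRNA by TaqMan qRT-PCR, housekeeping-normalized (ACTB/GAPDH/POLR2A). Curves fit bidirectionally vs DMSO baseline.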

Read-out in assay [6]: Heat shock 70 kDa protein 1 (HSPA1A), gene 3303
The experiment in a line: LTEA_HepaRG_HSPA1A: Life Technologies and Expression Analysis (LTEA) Assay for Heat shock 70 kDa protein 1 (HSPA1A) using HepaRG (AID 2283502). Put shortly:
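HepaRG, 48 h exposure, 8-pt half-log CRC from 100 uM in 0.5% DMSO, duplicates. Readout: TaqMan qRT-PCR of HSPA1A mRNA, housekeeping-normalized (ACTB/GAPDH/POLR2A). Bidirectional fit vs 0.5% DMSO baseline.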

Read-out in assay [7]: Hypoxia-inducible factor 1-alpha (Homo sapiens) (UniProt Q16665)
The assay is described as follows: LTEA_HepaRG_HIF1A: Life Technologies and Expression Analysis (LTEA) Assay for Hypoxia-inducible factor 1 (HIF1A) Trancription factor using HepaRG (AID 2283503). In a few lines: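 Gain- or loss-of-signal HIF1A mRNA changes are fitted against a DMSO baseline. HepaRG cultures receive eight concentrations, highest 100 uM, for 48 h in serum-free induction medium with 0.5% DMSO.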

Read-out in assay [8]: 3-Hydroxy-3-Methylglutaryl-CoA Synthase 2 (HMGCS2), HMGCS2 (gene 3158)
The assay is described as follows: LTEA_HepaRG_HMGCS2: Life Technologies and Expression Analysis (LTEA) Assay for 3-Hydroxy-3-Methylglutaryl-CoA Synthase 2 (HMGCS2) using HepaRG (AID 2283504). Put shortly:
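qRT-PCR read-out of HMGCS2 transcript, normalised to three housekeeping genes, in HepaRG cells after 48 h chemical exposure. Eight-point curves from 100 uM, half-log dilutions, 0.5% DMSO vehicle; gain or loss fitted relative to DMSO baseline.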

Read-out in a further assay: HGF (gene 3082)
The assay is described as follows: LTEA_HepaRG_HGF: Life Technologies and Expression Analysis (LTEA) Assay for Hepatocyte Growth Facto (HGF) using HepaRG (AID 2283505). Put shortly:
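HepaRG, 48 h dosing, 8-pt half-log series from 100 uM in 0.5% DMSO, duplicates. Readout: TaqMan qRT-PCR of HGF mRNA, housekeeping-normalized; bidirectional curve fit vs DMSO baseline.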

Read-out in assay [9]: Insulin Like Growth Factor 1 (IGF1), IGF1 (gene 3479)
The assay is described as follows: LTEA_HepaRG_IGF1: Life Technologies and Expression Analysis (LTEA) Assay for Insulin Like Growth Factor 1 (IGF1) using HepaRG (AID 2283506). In a few lines: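 qRT-PCR readout of IGF1 mRNA, normalized to three housekeeping genes, after 48 h chemical exposure of HepaRG cells. Concentrations: 8-point half-log series, top 100 uM, 0.5% DMSO vehicle. Gain or loss fitted against DMSO baseline.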

Read-out in assay [10]: Intercellular Adhesion Molecule 1 (ICAM1), ICAM1 (gene 3383)
The assay is described as follows: LTEA_HepaRG_ICAM1: Life Technologies and Expression Analysis (LTEA) Assay for Intercellular Adhesion Molecule 1 (ICAM1) using HepaRG (AID 2283507). In a few lines:
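HepaRG, 48 h exposure, 8-pt half-log series from 100 uM, 0.5% DMSO vehicle, duplicates. Readout: TaqMan qRT-PCR mRNA, housekeeping-normalized (ACTB/GAPDH/POLR2A). Bidirectional curve fit vs DMSO baseline.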

Read-out in assay [11]: Insulin-like growth factor-binding protein 1 (IGFBP1), IGFBP1 (gene 3484)
The assay is described as follows: LTEA_HepaRG_IGFBP1: Life Technologies and Expression Analysis (LTEA) Assay for Insulin-like growth factor-binding protein 1 (IGFBP1) using HepaRG (AID 2283508). Put shortly:
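qRT-PCR mRNA read-out (TaqMan, Fluidigm array), normalised to three housekeeping genes; HepaRG cells, 48 h exposure, 8-pt half-log series from 100 uM, 0.5% DMSO vehicle; bidirectional curve fit vs DMSO baseline.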

Read-out in assay [12]: Interleukin 6 Receptor (IL6R), IL6R (gene 3570)
The experiment in a line: LTEA_HepaRG_IL6R: Life Technologies and Expression Analysis (LTEA) Assay for Interleukin 6 Receptor (IL6R) using HepaRG (AID 2283510).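 For AC50: differentiated human HepaRG liver cells in serum-free induction medium.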 In a few lines:
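HepaRG, 48 h exposure, 8-pt half-log series, top 100 uM, 0.5% DMSO vehicle, duplicates. Read-out: TaqMan qRT-PCR of IL6R transcript, housekeeping-gene normalized. Gain or loss fitted relative to DMSO baseline.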

Read-out in assay [13]: Potassium channel subfamily K member 1 (KCNK1), KCNK1 (gene 3775)
The assay is described as follows: LTEA_HepaRG_KCNK1: Life Technologies and Expression Analysis (LTEA) Assay for Potassium channel subfamily K member 1 (KCNK1) using HepaRG (AID 2283511). Put shortly:
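HepaRG, 48 h exposure, 8-pt half-log series top 100 uM, 0.5% DMSO vehicle, duplicates. Readout: KCNK1 transcript by qRT-PCR (Fluidigm array), housekeeping-normalized; bidirectional curve fit relative to DMSO baseline.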

Read-out in assay [14]: Keratin 19 (KRT19), KRT19 (gene 3880)
The assay is described as follows: LTEA_HepaRG_KRT19: Life Technologies and Expression Analysis (LTEA) Assay for Keratin 19 (KRT19) using HepaRG (AID 2283512). Put shortly: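 HepaRG, 48 h chemical exposure, 8-pt half-log CRC from 100 uM, 0.5% DMSO vehicle, duplicates. Readout: TaqMan qRT-PCR of KRT19 mRNA, housekeeping-normalized (ACTB/GAPDH/POLR2A). Bidirectional fit vs DMSO baseline.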

Read-out in assay [15]: Lipase C (LIPC), LIPC (gene 3990)
The experiment in a line: LTEA_HepaRG_LIPC: Life Technologies and Expression Analysis (LTEA) Assay for Lipase C (LIPC) using HepaRG (AID 2283514). Put shortly: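 HepaRG, 48 h exposure, 8-pt half-log series from 100 uM in 0.5% DMSO, duplicates. Readout: LIPC mRNA by Fluidigm qRT-PCR, housekeeping-normalized (ACTB/GAPDH/POLR2A). Gain or loss fitted bidirectionally against DMSO baseline.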

Read-out in assay [16]: Lipoprotein lipase (LPL), LPL (gene 4023)
The assay is described as follows: LTEA_HepaRG_LPL: Life Technologies and Expression Analysis (LTEA) Assay for Lipoprotein lipase (LPL) using HepaRG (AID 2283515). Put shortly: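 HepaRG, 48 h exposure, 8-pt half-log dilutions from 100 uM, 0.5% DMSO vehicle, duplicates; qRT-PCR (Fluidigm array) of LPL mRNA vs housekeeping genes; bidirectional curve fit relative to DMSO baseline.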

Read-out in assay [17]: MicroRNA 122 (MIR122), gene 406906
The assay is described as follows: LTEA_HepaRG_MIR122: Life Technologies and Expression Analysis (LTEA) Assay for MicroRNA 122 (MIR122) using HepaRG (AID 2283516). Note: the transcript read is the microRNA miR-122. In a few lines:
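qRT-PCR read-out (TaqMan, Fluidigm array), normalized to three housekeeping genes; HepaRG cells dosed 48 h at 8 concentrations up to 100 uM in 0.5% DMSO, duplicate; gain or loss fitted against DMSO baseline.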

Read-out in assay [18]: matrix metalloproteinase-10 (MMP10), MMP10 (gene 4319)
The assay is described as follows: LTEA_HepaRG_MMP10: Life Technologies and Expression Analysis (LTEA) Assay for matrix metalloproteinase-10 (MMP10) using HepaRG (AID 2283517). In a few lines:
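Transcript levels come from Fluidigm qRT-PCR normalized to three housekeeping genes, with curves fitted bidirectionally against 0.5% DMSO. Human HepaRG cells were dosed for 48 hours at concentrations up to 100 uM.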

Read-out in a further assay: MYC, MYC (gene 4609)
The experiment in a line: LTEA_HepaRG_MYC: Life Technologies and Expression Analysis (LTEA) Assay for MYC using HepaRG (AID 2283518). In a few lines: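 qRT-PCR read-out of MYC transcript (Fluidigm TaqMan, housekeeping-normalized) after 48 h chemical exposure of HepaRG cells; eight concentrations, top 100 uM, half-log steps. Bidirectional curve fitting against 0.5% DMSO vehicle baseline.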

Active and inactive are the calls of the source. Rule for the calls: active = hit-call score of the fitted dose curve at least 0.9, where 1 is the maximum; inactive = score below 0.9.

Sequence of Hypoxia-inducible factor 1-alpha (Homo sapiens) (Q16665 whole entry, looked up): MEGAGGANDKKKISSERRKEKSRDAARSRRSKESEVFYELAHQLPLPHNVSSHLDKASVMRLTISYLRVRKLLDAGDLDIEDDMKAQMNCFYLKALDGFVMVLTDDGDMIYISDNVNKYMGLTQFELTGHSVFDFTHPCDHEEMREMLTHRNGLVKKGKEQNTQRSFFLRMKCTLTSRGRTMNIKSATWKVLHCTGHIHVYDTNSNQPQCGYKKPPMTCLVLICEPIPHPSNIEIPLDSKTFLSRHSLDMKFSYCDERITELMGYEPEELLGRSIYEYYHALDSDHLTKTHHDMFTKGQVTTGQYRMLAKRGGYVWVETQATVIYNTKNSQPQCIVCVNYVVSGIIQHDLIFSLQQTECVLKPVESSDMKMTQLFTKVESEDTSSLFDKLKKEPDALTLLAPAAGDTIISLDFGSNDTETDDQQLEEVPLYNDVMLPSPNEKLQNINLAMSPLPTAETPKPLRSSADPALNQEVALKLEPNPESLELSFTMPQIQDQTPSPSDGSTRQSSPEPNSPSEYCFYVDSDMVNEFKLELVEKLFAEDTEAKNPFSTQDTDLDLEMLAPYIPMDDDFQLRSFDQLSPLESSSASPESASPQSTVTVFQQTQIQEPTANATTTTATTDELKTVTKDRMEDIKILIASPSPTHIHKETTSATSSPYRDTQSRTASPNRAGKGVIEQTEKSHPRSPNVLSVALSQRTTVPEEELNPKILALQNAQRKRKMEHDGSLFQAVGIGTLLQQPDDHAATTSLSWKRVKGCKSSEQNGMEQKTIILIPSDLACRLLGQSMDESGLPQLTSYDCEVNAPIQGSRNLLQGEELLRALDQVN

Consider `ClCC(Cl)CCl`, for which the outcome in assay [1], in assay [2], in assay [3], in assay [4], in [5] and in [6] was inactive. In addition, the result (in assay [7]; in assay [8]; with HGF (gene 3082); in assay [9]; in assay [10]; in assay [11]) was inactive. Further, the result in assay [12], in [13], in [14], in assay [15], in assay [16] and in assay [17] was inactive. The outcome in assay [18] was “inactive”; in the assay with MYC, MYC (gene 4609), “inactive”.

As a reminder, the AC50 is the concentration giving half of the maximal activity seen. Turning to `O=C(O)C(F)(F)C(F)(F)C(F)(F)C(F)(F)C(F)(F)C(F)(F)C(F)(F)C(F)(F)C(F)(F)C(F)(F)F`, the outcome in assay [1], in assay [4], in assay [5], in assay [6], in assay [7] and in assay [8] was inactive. Besides, the call (with HGF (gene 3082); in assay [9]; in [10]; in [11]; in assay [13]; in [14]) was inactive. The outcome in assay [15] is “inactive”; in assay [18], “inactive”; in the assay with MYC, MYC (gene 4609), “inactive”. Further, the AC50 is 46.5 µM (active) in [2], 47.8 µM (active) in assay [3], 47.8 µM (active) in assay [12] and 47.8 µM (active) in assay [16].

Take `C=C(C)C(=O)[O][Sn]([CH2]CCC)([CH2]CCC)[CH2]CCC`: the call in [3], in assay [12], in [13], in assay [14], in assay [17] and in [18] was inactive. Besides, the AC50 in [4] is 1.21 µM (active); in [5], 88.7 µM (active); in assay [6], 89.6 µM (active); in [7] it was 5.19 µM (active); in assay [8] it was 2.69 µM (active); in the assay with HGF (gene 3082), 72 µM (active). For the same compound, the half-maximal activity concentration (AC50) was 1.2 µM (active) in [9]; 2.12 µM (active) in assay [10]; 2.66 µM (active) in assay [11]; 2.37 µM (active) in [15]; 6.44 µM (active) in [16]; 2.77 µM (active) in the assay with MYC, MYC (gene 4609).

For `Cc1ccccc1N`, the compound was classed as inactive in assay [1], in assay [2], in assay [3], in [4], in assay [5] and in assay [6]. The call (in assay [7]; in assay [8]; in the assay with HGF (gene 3082); in assay [9]; in [10]; in [11]) was inactive. In addition, the outcome in assay [12], in assay [13], in assay [14], in assay [15], in [16] and in assay [17] was inactive. Besides, the outcome in assay [18] was “inactive”; with MYC, MYC (gene 4609), “inactive”.
